This is a sample that favours compounds with a hit; in the whole collection about 3% have one here.
SENP6 block: inhibitors of human SENP6 protease; Q9GZR1; Recombinant SENP6 catalytic domain, aminoluciferin luminescence; inhibition, % at 10 µM; 330,000 compounds, 1.8% hits; AID 2599;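 active = inhibition above about 50% at the single tested dose, limit read from the data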;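 also: plate controls were DMSO wells with enzyme for no effect and DMSO wells lacking enzyme for full effect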
Target sequence (Q9GZR1 628-1112 limits assumed): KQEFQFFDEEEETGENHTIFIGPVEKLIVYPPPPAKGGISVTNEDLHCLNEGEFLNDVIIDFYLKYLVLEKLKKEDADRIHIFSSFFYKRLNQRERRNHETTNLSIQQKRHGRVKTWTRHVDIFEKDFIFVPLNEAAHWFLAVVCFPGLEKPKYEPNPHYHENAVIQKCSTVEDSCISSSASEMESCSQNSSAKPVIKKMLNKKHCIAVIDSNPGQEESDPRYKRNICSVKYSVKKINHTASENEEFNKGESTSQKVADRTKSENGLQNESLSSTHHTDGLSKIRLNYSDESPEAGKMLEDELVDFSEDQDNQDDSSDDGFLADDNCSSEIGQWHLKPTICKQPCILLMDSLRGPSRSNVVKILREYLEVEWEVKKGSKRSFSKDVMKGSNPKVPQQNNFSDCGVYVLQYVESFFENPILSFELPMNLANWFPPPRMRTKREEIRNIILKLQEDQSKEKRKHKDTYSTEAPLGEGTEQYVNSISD
SENP8 block-1: blocks human SENP8 cleavage of Nedd8 substrate. Q96LD8. recombinant SENP8, Nedd8 substrate fluorescence. inhibition, % at 20 µM. 360,000 compounds, 0.64% hits; in the data active = inhibition mostly above about 40%, no sharp cut-off; inactive = mostly below about 27%
PPC-1+TRAIL kill: compounds killing PPC-1 cancer cells with TRAIL present (potentiator screen, no TRAIL-free arm); PPC-1 cells + TRAIL, ATPLite viability luminescence; 220,000 compounds, 0.41% hits; AID 1443; cell killing (% activity), % at 4 µM or 5 µM;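 active = cell killing above 50% in the first pass at 4 µM, then a duplicate retest at 5 µM averaging 50% or more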;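 also: plate controls were cells with TRAIL plus DMSO for no effect and medium-only wells lacking cells for full effect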
SENP7 block: inhibitors of human SENP7 protease | AID 434973 | inhibition, % at 5 µM | 330,000 compounds, 1.5% hits | recombinant SENP7, Z-RLRGG-aminoluciferin luminescence, 40 min;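 active = inhibition above about 50% at the single test dose, limit read from the data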;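 also: plate controls were DMSO with enzyme for no effect and no enzyme buffer wells for full effect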
SENP8 block-2: blocks the human protease SENP8; Q96LD8; purified SENP8, Z-RLRGG-aminoluciferin cleavage, luminescence; inhibition, % at 10 µM; 330,000 compounds, 1.2% hits; AID 2540; in the data active = inhibition above about 50%
TRAIL sens C8: sensitizes caspase-8 expressing cells to TRAIL | NB7+C8 cells + TRAIL, ATPlite viability luminescence | inhibition (viability loss, TRAIL sensitization), % at 10 µM | 360,000 compounds, 1% hits | AID 624354;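 active = compounds causing at least 50% loss of cell viability in the single-dose screen, relative to plate controls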
Active calls of the source: *.

For CCN(C[C@H]1N[C@@](Cc2ccccc2)(C(=O)OC)[C@H]2C(=O)N(C)C(=O)[C@@H]12)S(=O)(=O)c1ccc(C(C)(C)C)cc1 the results were SENP6 block 10, SENP8 block-1 4, SENP7 block -2, SENP8 block-2 1 and TRAIL sens C8 17.
Cc1nnc(NC(=O)CCN2C(=O)C3CC=CCC3C2=O)s1 (stereo not given) was read as SENP8 block-1 15 and TRAIL sens C8 -12.
`COC(=O)Cn1c(=O)c(C(=O)CCl)c(N)n(Cc2ccccc2)c1=O` gave SENP6 block 6, SENP8 block-1 15, PPC-1+TRAIL kill 10, SENP7 block 5, SENP8 block-2 2 and TRAIL sens C8 82*.
CCC1CCCCN1C(=O)Cn1nc([N+](=O)[O-])c(Cl)c1C (stereo not given) was read as SENP6 block -14, SENP8 block-1 4, PPC-1+TRAIL kill -3, SENP7 block 3, SENP8 block-2 0 and TRAIL sens C8 -1.
Screening Cc1ccc(Nc2nc(CSc3nnc(-c4ccncc4)n3C)cs2)cc1 returned SENP6 block 25, SENP8 block-1 15, PPC-1+TRAIL kill 72*, SENP7 block 9, SENP8 block-2 3 and TRAIL sens C8 76*.
`O=C1c2ccccc2-c2onc3ccc(NCc4ccco4)c1c23` gave SENP6 block 64*, SENP8 block-1 100*, PPC-1+TRAIL kill 6, SENP7 block -5, SENP8 block-2 24 and TRAIL sens C8 18.
`O=C(O)CCCC(=O)N1CCc2cc(S(=O)(=O)N3CCc4ccccc43)ccc21` gave SENP6 block -4, SENP8 block-1 2, PPC-1+TRAIL kill 8, SENP7 block 10, SENP8 block-2 -8 and TRAIL sens C8 7.
FC(F)(F)c1cccc(Sc2nc(-c3ccccc3)nnc2C(F)(F)F)c1 was read as SENP6 block 10, SENP8 block-1 13, PPC-1+TRAIL kill 12, SENP7 block 3, SENP8 block-2 2 and TRAIL sens C8 51*.
CSc1ccc(NC(=O)Nc2ccccc2C(N)=O)cc1 was read as SENP6 block 97*, SENP8 block-1 -72, PPC-1+TRAIL kill 8, SENP7 block 95*, SENP8 block-2 92* and TRAIL sens C8 0.
Screening Cc1cc(-c2cccs2)n[nH]1 returned SENP6 block -10, SENP8 block-1 7, PPC-1+TRAIL kill 10, SENP7 block 3, SENP8 block-2 -1 and TRAIL sens C8 11.
O=c1cc(-c2ccc(O)c(O)c2)oc2ccc3ccccc3c12 was read as SENP6 block 95*, SENP8 block-1 -87, SENP7 block 99*, SENP8 block-2 96* and TRAIL sens C8 74*.
Screening CN1CC(=O)N(CC(=O)Nc2ccc3c(c2)CCC3)C1=O returned SENP6 block -3, SENP8 block-1 2, PPC-1+TRAIL kill -2, SENP7 block 4, SENP8 block-2 -10 and TRAIL sens C8 3.
`Cc1cc(C)cc(N=C2NC(=O)/C(=C/c3cccs3)S2)c1` gave SENP6 block 5, SENP8 block-1 22, PPC-1+TRAIL kill 5, SENP7 block 4, SENP8 block-2 -4 and TRAIL sens C8 -9.
`O=C(NC1CCCCC1)c1cccc(N2C(=O)CCC2=O)c1` gave SENP6 block -8, SENP8 block-1 4, SENP7 block 12, SENP8 block-2 -13 and TRAIL sens C8 -8.
For O=C1c2ccc(Oc3cccc([N+](=O)[O-])c3)cc2C(=O)N1c1ccccn1 the results were SENP6 block -9, SENP8 block-1 7, PPC-1+TRAIL kill 6, SENP7 block 15, SENP8 block-2 -7 and TRAIL sens C8 -4.
`O=C(Nc1ccc2c(c1)OCCO2)c1cccnc1` gave SENP6 block -9, SENP8 block-1 22, PPC-1+TRAIL kill 13, SENP7 block -9, SENP8 block-2 -21 and TRAIL sens C8 11.
CC(Oc1ccc(Cl)cc1Cl)c1nc(-c2ccccn2)no1 (stereo not given) was read as SENP6 block -12, SENP8 block-1 -1, PPC-1+TRAIL kill -18, SENP7 block 7, SENP8 block-2 -3 and TRAIL sens C8 2.
C=C(C)c1cc2c(ccc3ccc(=O)oc32)o1 was read as SENP6 block -6, SENP8 block-1 -10, SENP7 block -5, SENP8 block-2 -8 and TRAIL sens C8 87*.
`COc1ccc(C=NNc2ccc(S(=O)(=O)Nc3ccccc3C(=O)O)cc2[N+](=O)[O-])c(OC)c1` gave SENP6 block 17, SENP8 block-1 44*, SENP7 block 0, SENP8 block-2 12 and TRAIL sens C8 -2.
For N/C(=N/OCc1cccc([N+](=O)[O-])c1)c1nonc1N the results were SENP6 block -22, SENP8 block-1 0, PPC-1+TRAIL kill 15, SENP7 block -5, SENP8 block-2 -8 and TRAIL sens C8 7.
For COc1ccc(N2CCN(C(CNS(=O)(=O)c3cccs3)c3cccnc3)CC2)cc1 (stereo not given) the results were SENP6 block -29, SENP8 block-1 42*, PPC-1+TRAIL kill 2, SENP7 block -4, SENP8 block-2 -5 and TRAIL sens C8 -1.
Screening Cc1ccc(-c2nnc(NC(=O)c3ccco3)s2)cc1 returned SENP6 block 2, SENP8 block-1 -187, SENP7 block 8, SENP8 block-2 -3 and TRAIL sens C8 68*.
Screening CCCc1cc(=O)[nH]c(SCC(=O)N2CCCC2=O)n1 returned SENP6 block -12, SENP8 block-1 16, SENP7 block -1, SENP8 block-2 -9 and TRAIL sens C8 -4.
For COc1ccc(NC(=O)CN(C)C(=O)Cc2ccc(S(=O)(=O)N3CCOCC3)s2)cc1 the results were SENP6 block -1, SENP8 block-1 0, SENP7 block 0, SENP8 block-2 -3 and TRAIL sens C8 9.
Screening CCc1cc2c(COC(=O)c3cc(S(=O)(=O)N4CCOCC4)ccc3F)cc(=O)oc2cc1O returned SENP6 block -19, SENP8 block-1 inactive, SENP7 block -5, SENP8 block-2 -14 and TRAIL sens C8 75*.
`C/C(=N/Nc1ccc(C(=O)c2c(C)cc3ccccn23)cc1[N+](=O)[O-])c1ccc(O)cc1` gave SENP8 block-1 50* and TRAIL sens C8 9.
COC(=O)CCC(=O)OC1(C)C(=O)C2=CN(CCN3CCOCC3)C(c3ccc(OC)cc3)=CC2=C(Br)C1=O (stereo not given) was read as SENP6 block 52*, PPC-1+TRAIL kill -7, SENP7 block 16 and SENP8 block-2 23.
`CCc1nc2ccc(C(=O)Nc3ccc4c(c3)OCO4)cc2nc1CC` gave SENP6 block 13, SENP8 block-1 16, PPC-1+TRAIL kill 7, SENP7 block 50, SENP8 block-2 51* and TRAIL sens C8 10.
COC(=O)c1c(-c2ccccc2)csc1NC1=NS(=O)(=O)c2ccccc21 was read as SENP6 block 5, SENP8 block-1 -188, PPC-1+TRAIL kill 40, SENP7 block 5, SENP8 block-2 2 and TRAIL sens C8 73*.
Screening O=C(Oc1c(CN2CCOCC2)cc(Cl)c2cccnc12)c1ccccc1F returned SENP6 block -2, SENP8 block-1 19, PPC-1+TRAIL kill 23, SENP7 block 0, SENP8 block-2 0 and TRAIL sens C8 54*.
